Measured values: ChEMBL document CHEMBL1961873, “Compounds: GSK PKIS; Assays: Nanosyn kinase panel” (2012)

Columns and labels:
[1] = biological target: Leukocyte tyrosine kinase receptor (Homo sapiens) (UniProt P29376); details: at 1 µM;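 also: each value is the mean inhibition of LTK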
[2] = biological target: Tyrosine-protein kinase Lyn (Homo sapiens) (UniProt P07948); details: at 0.1 µM
[3] = biological target: Tyrosine-protein kinase Lyn (Homo sapiens) (UniProt P07948); details: at 1 µM
[4] = biological target: Tyrosine-protein kinase Lyn (Homo sapiens) (UniProt P07948); details: at 0.1 µM; remark: listed apart in the source
[5] = biological target: Tyrosine-protein kinase Lyn (Homo sapiens) (UniProt P07948); details: at 1 µM; remark: listed apart in the source
[6] = biological target: T1, Tyrosine-protein kinase Mer (Homo sapiens) (UniProt Q12866); details: at 0.1 µM
T1 sequence (whole entry): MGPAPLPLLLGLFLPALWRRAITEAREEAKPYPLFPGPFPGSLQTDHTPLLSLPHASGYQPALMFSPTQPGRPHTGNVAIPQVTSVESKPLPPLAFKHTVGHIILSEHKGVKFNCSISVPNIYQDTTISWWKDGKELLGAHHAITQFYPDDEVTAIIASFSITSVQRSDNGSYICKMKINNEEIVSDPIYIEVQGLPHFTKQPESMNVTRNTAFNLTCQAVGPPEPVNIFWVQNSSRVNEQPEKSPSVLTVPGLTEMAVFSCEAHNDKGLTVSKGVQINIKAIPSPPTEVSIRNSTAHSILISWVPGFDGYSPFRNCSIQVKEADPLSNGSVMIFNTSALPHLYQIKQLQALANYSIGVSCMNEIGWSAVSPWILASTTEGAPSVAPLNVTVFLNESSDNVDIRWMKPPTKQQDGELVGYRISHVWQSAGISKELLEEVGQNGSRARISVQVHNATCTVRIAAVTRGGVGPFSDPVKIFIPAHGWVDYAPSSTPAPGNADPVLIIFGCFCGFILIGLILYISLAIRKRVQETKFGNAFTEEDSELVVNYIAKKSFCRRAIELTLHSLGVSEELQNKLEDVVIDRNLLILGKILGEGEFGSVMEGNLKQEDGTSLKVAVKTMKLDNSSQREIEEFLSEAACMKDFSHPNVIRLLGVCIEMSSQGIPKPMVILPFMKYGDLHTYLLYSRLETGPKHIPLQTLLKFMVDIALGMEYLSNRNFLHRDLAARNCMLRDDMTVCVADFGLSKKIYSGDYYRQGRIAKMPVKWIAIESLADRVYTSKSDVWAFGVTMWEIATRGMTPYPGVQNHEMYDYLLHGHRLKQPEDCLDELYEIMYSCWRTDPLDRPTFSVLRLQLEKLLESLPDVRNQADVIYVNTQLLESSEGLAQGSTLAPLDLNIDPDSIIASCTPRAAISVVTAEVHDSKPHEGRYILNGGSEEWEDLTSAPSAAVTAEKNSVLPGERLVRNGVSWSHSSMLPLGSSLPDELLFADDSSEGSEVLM

[7] = biological target: T1, Tyrosine-protein kinase Mer (Homo sapiens); details: at 1 µM
[8] = biological target: Hepatocyte growth factor receptor (Homo sapiens) (UniProt P08581); details: at 0.1 µM
[9] = biological target: Hepatocyte growth factor receptor (Homo sapiens) (UniProt P08581); details: at 1 µM
[10] = biological target: T2, Muscle, skeletal receptor tyrosine-protein kinase (Homo sapiens) (UniProt O15146); details: at 0.1 µM;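 also: values are mean inhibition of MuSK from the GSK PKIS kinase screening panel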
T2 sequence (whole entry): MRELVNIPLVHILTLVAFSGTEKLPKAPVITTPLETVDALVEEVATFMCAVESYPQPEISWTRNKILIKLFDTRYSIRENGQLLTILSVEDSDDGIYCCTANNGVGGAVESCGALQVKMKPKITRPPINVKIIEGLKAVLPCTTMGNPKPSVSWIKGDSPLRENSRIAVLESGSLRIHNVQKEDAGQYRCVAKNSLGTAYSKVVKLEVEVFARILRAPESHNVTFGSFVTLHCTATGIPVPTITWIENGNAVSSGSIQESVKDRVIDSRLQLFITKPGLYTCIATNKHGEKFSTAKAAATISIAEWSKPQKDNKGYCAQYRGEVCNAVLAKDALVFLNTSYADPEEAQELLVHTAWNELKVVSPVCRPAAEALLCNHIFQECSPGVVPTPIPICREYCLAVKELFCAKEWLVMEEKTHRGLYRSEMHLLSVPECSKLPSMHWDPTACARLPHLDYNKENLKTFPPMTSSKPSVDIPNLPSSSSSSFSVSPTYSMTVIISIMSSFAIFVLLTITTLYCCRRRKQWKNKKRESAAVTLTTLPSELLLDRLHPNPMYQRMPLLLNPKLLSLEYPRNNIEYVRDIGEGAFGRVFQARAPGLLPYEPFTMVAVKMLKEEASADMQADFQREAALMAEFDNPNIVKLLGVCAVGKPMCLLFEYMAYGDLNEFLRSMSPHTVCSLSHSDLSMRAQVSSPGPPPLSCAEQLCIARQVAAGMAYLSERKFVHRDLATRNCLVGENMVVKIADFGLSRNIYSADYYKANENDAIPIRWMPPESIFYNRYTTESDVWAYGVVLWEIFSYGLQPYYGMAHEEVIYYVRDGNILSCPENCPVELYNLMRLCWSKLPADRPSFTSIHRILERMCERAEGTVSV

Sequence of Hepatocyte growth factor receptor (Homo sapiens) (P08581 whole entry): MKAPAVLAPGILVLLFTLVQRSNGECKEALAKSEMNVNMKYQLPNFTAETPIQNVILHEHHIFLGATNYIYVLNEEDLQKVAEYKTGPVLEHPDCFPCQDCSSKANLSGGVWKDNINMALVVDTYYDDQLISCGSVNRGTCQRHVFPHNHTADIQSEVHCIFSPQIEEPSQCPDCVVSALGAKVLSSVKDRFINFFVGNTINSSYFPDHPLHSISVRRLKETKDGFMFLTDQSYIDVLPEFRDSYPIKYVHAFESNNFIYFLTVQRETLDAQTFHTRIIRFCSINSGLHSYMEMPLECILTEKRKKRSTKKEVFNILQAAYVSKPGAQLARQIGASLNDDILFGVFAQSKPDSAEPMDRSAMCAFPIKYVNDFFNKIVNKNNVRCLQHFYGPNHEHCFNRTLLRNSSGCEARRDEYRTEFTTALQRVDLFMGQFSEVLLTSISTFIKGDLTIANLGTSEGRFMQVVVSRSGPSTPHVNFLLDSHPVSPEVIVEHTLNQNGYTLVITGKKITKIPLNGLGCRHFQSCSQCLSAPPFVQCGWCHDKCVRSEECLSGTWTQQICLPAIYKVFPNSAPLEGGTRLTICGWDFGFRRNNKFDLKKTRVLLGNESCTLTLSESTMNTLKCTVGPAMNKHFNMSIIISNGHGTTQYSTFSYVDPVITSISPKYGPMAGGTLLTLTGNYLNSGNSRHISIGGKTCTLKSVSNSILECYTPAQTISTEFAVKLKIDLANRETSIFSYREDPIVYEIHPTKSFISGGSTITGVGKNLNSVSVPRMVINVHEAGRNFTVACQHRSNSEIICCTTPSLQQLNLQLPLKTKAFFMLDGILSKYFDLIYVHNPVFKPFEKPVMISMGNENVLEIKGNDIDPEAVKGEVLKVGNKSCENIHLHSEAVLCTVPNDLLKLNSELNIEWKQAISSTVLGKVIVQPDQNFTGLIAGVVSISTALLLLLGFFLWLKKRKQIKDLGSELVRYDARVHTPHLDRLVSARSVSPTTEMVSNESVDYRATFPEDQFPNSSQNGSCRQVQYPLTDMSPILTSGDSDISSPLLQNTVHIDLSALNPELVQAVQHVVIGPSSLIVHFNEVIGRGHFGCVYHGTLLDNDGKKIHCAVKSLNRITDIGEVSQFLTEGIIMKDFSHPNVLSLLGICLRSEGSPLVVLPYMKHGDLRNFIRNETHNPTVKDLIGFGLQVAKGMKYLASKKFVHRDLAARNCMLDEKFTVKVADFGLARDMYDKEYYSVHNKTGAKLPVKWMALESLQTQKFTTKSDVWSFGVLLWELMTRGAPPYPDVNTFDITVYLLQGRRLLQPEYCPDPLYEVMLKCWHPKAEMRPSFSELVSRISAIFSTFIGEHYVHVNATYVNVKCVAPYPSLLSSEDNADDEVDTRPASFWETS
Sequence of Tyrosine-protein kinase Lyn (Homo sapiens) (P07948 2-512 limits assumed): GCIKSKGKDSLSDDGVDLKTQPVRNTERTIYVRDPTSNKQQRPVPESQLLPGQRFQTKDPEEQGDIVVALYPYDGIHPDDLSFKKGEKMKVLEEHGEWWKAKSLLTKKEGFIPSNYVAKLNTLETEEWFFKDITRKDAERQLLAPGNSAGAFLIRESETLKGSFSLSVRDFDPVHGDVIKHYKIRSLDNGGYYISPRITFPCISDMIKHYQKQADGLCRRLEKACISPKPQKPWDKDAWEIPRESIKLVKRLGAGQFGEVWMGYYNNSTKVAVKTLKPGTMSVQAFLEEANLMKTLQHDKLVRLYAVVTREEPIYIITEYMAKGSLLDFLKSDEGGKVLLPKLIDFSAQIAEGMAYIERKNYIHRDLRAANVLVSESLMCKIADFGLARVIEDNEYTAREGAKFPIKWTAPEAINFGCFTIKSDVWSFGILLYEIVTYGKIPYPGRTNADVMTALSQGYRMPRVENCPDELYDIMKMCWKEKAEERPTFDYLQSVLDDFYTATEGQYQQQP
Sequence of Leukocyte tyrosine kinase receptor (Homo sapiens) (P29376 whole entry): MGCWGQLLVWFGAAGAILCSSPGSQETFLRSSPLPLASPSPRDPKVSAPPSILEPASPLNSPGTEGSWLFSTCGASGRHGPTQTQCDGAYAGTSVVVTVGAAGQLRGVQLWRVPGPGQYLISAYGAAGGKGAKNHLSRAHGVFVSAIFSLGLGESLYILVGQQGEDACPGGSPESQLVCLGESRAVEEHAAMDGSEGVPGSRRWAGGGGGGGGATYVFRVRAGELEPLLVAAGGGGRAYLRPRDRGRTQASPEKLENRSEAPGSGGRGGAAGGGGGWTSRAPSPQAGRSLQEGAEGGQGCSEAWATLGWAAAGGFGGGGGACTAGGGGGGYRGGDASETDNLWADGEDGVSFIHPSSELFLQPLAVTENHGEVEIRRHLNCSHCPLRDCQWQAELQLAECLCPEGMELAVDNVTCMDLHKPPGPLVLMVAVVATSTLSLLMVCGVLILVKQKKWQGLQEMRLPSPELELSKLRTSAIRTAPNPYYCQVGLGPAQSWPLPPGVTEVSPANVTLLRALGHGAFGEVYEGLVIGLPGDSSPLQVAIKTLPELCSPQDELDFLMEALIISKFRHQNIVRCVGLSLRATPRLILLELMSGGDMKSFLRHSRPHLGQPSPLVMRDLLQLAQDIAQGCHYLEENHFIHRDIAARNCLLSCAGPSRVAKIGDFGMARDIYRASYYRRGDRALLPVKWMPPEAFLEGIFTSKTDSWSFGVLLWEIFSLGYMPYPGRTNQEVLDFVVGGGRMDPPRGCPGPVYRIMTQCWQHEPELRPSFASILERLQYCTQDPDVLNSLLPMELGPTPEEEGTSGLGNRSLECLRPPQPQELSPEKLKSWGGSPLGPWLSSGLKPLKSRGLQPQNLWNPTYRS

| SMILES | inhibition [1] [%] | inhibition [2] [%] | inhibition [3] [%] | inhibition [4] [%] | inhibition [5] [%] | inhibition [6] [%] | inhibition [7] [%] | inhibition [8] [%] | inhibition [9] [%] | inhibition [10] [%] |
| --- | --- | --- | --- | --- | --- | --- | --- | --- | --- | --- |
| COc1ccc(-c2nn3ncccc3c2-c2ccnc(Nc3ccc(Cl)c(C(F)(F)F)c3)n2)cc1 | 2.96 | 2.95 | 7.79 | 2.39 | 7.64 | 0.1 | 0.41 | 7.55 | 4.08 | 2.01 |
| CCN1CCC(CC(=O)Nc2n[nH]c3nc(-c4cccs4)c(Br)cc23)CC1 | 0.89 | 0.07 | 1.67 | -0.46 | 1.82 | -0.67 | 3.05 | -0.73 | -0.38 | 0.33 |
| COc1cc2ncn(-c3cc(OCc4ccccc4Cl)c(C(N)=O)s3)c2cc1OC | 4.03 | 3.15 | 25.6 | 2.45 | 21.1 | 1.26 | 8.5 | -0.6 | 19.7 | 4.75 |
| COc1cc2ncn(-c3cc(OCc4ccccc4C(F)(F)F)c(C(N)=O)s3)c2cc1OC | 4.35 | 6.12 | 21.5 | 3.89 | 17.4 | 2.08 | 9.28 | 4.37 | 19.5 | 11 |
| O=C1NC(=O)C(c2ccc(Cl)cc2)=C1Nc1ccc(Cl)c(C(=O)O)c1 | -0.2 | 0.02 | -0.5 | -2.02 | -0.81 | 1.27 | 0.08 | -1.14 | -0.38 | -1.83 |
| N#Cc1c(NC(=O)c2cccc3ccccc23)sc2c1CCCC2 | 2.53 | 4.91 | 5.68 | 2.96 | 3.7 | 0.86 | 1.53 | 3.61 | 7.33 | 3.62 |
| COc1cc(C=NNc2ncnc3c2cnn3-c2ccccc2)ccc1O | 6.55 | 17.1 | 65.9 | 13.3 | 62.8 | 6.78 | 34.5 | 21.5 | 88.6 | 7.87 |
| CCn1c(-c2nonc2N)nc2ccncc21 | 0.42 | 2.64 | -1.88 | 1.5 | -0.9 | 0.16 | -0.52 | 8.81 | 2.41 | -0.65 |
| O=C1NC(=O)C(N2CCc3ccccc32)=C1c1ccc(Cl)cc1 | 1.64 | 6.82 | 6.94 | 5.14 | 4.26 | 4.06 | 6.47 | -1.68 | 7.33 | 2.09 |
| CCc1cccc(NC(=O)Nc2ccc(Oc3ccc4nc(NC(=O)OC)[nH]c4c3)cc2)c1 | 0.04 | 10 | 20.8 | 7.66 | 15.2 | 2.96 | 3.11 | 15.7 | 27.4 | 16.2 |
| COc1cccc(-n2ncc3c(N/N=C/c4cccc(F)c4)ncnc32)c1 | 1.7 | 13.9 | 55.9 | 10.2 | 50.7 | 0.34 | 7.16 | 7.49 | 17.2 | 3.52 |
| COc1cc2ncn(-c3cc(O[C@H](C)c4ccccc4Cl)c(C(N)=O)s3)c2cc1OC | 11.3 | 6.61 | 27.9 | 5.21 | 23.9 | 5.63 | 22.6 | 4.85 | 17 | 29.3 |
| CS(=O)(=O)CCNCc1nc(-c2ccc3ncnc(Nc4ccc(F)c(Cl)c4)c3c2)cs1 | 1.99 | 4.29 | 27.3 | 3.57 | 19.4 | 0.48 | 4.95 | 3.54 | 9.65 | 1.59 |
| CCn1c(-c2nonc2N)nc2c(N3CCCC3)nccc21 | -0.6 | 1.31 | -0.07 | 1.13 | 0.52 | 0.24 | 1.56 | -3.32 | -1.91 | 1.25 |
| Fc1cccc(COc2ccc(Nc3ncnc4cc(-c5ccc[nH]5)sc34)cc2Cl)c1 | 9.35 | 2.95 | 7.02 | 1.43 | 4.65 | 1.29 | 5.95 | -0.09 | 4.48 | 1.3 |
| COc1ccc(COc2ccc(Cc3cnc(N)nc3N)cc2OC)cc1 | -0.41 | 0.58 | 0.33 | 0.18 | 2.08 | 2.31 | 3.48 | 2.14 | 5.98 | 4.72 |
| CCn1c(-c2nonc2N)nc2c(C#CC(C)(C)O)nc(CN3CCCC3)cc21 | -0.04 | -1.54 | 0.2 | -1.39 | 0.5 | -0.28 | 0.18 | 5.85 | 5.28 | 0.58 |

| SMILES | inhibition [1] [%] | inhibition [2] [%] | inhibition [3] [%] | inhibition [4] [%] | inhibition [5] [%] | inhibition [6] [%] | inhibition [7] [%] | inhibition [8] [%] | inhibition [9] [%] | inhibition [10] [%] |
| --- | --- | --- | --- | --- | --- | --- | --- | --- | --- | --- |
| CC1=C(C(=O)Nc2ccc3[nH]ncc3c2)C(c2ccc(F)cc2)NC(=O)N1 (stereo not given) | 1.52 | 2.06 | 2.69 | 0.99 | 1.73 | 1.43 | 0.93 | 3 | 14.9 | 1.49 |
| Nc1ncnc2occ(-c3ccc(NC(=O)Nc4cccc(C(F)(F)F)c4)cc3)c12 | 47.1 | 19.4 | 72.2 | 13.3 | 67.8 | 3.32 | 31.6 | 3.03 | 29 | 72.9 |
| CC1=C(C(=O)Nc2ccc3[nH]ncc3c2)C(c2ccc(Cl)c(Cl)c2)CC(=O)N1 (stereo not given) | 0.02 | 3.35 | 9.96 | 2.18 | 7.24 | 0.79 | 1.25 | -0.1 | 5.85 | 2.88 |
| COC(=O)Nc1nc2cc(Oc3ccc(NC(=O)Nc4cccc(C(=O)O)c4)cc3)ccc2[nH]1 | -0.52 | 0.39 | 5.81 | 0.48 | 2.9 | 0.61 | 2.01 | -0.09 | 11.4 | -0.16 |
| COc1ccc2cc(-c3c(-c4ccncc4)nc(-c4ccc([S+](C)[O-])cc4)n3C)ccc2c1 (stereo not given) | 2.37 | 2.95 | 9.35 | 1.98 | 6.67 | 0.48 | 6.32 | 4.07 | -0.71 | 1.76 |
| COc1ccc(-c2ccncc2)cc1C(N)=O | 5.79 | 4.67 | 4.69 | 2.01 | 4.65 | 2.57 | 5.63 | 3.93 | 5.8 | 2.42 |
| CC(=O)Nc1cccc(C#Cc2cncnc2Nc2ccc(OCc3cccc(F)c3)c(Cl)c2)n1 | 1.48 | 0.69 | 4.88 | 0.67 | 3.79 | -0.16 | 0.67 | -2.7 | 2.91 | 2.44 |
| Cc1ccc(NC(=O)c2ccnc(N3CCCC3)c2)cc1-c1ccc(C(=O)NCC2CC2)cc1 | 2.5 | 3.64 | 8.64 | 1.83 | 5.14 | 1.62 | 3.81 | 9.41 | 7.36 | 4.38 |
| COc1ccccc1Nc1ncc(-c2ccccc2)o1 | 4.49 | 5.91 | 8.44 | 3.58 | 5.77 | 0.01 | 1.66 | 10.1 | 1.27 | 4.33 |
| NC(=O)c1ccc(-c2nc(-c3ccccn3)c(-c3ccc4c(c3)OCO4)[nH]2)cc1 | 3.18 | 2.23 | 2.11 | 1.62 | 3.18 | 1.67 | 3.36 | -4.12 | 9.28 | 2.51 |
| Nc1nc(-c2ccc3c(c2)C(=Cc2cc(Br)c(O)c(Br)c2)C(=O)N3)cs1 | 17.4 | 0.87 | 6.57 | 0.59 | 4.62 | -0.02 | 3.29 | 1.02 | 4.73 | 0.81 |
| NC(=O)c1cccc(Nc2nccc(Nc3cccc4[nH]ncc34)n2)c1 | 39 | 58.5 | 91.3 | 52.3 | 88.9 | -0.28 | 8.27 | -1.63 | 4.73 | 1.07 |
| CCn1c(-c2nonc2N)nc2c(C#CC(C)(C)O)nc(OC[C@@H](N)c3ccccc3)cc21 | 9.21 | -0.29 | 1.01 | -1.22 | 0.53 | -0.92 | 0.47 | -2.86 | -4.52 | -0.69 |
| Nc1ncnc2occ(-c3ccc(NC(=O)Nc4cc(C(F)(F)F)cc(C(F)(F)F)c4)cc3)c12 | 23.7 | 4.96 | 37 | 3.86 | 34 | 0.69 | 14.4 | -0.72 | 10.3 | 77.6 |
| Cc1ccc(C(=O)NC2CCCCC2)cc1-c1ccc(C(=O)NCC2CC2)cc1 | 0.02 | 2.9 | 2.6 | 1.53 | 0.34 | 1.63 | 3.6 | 4.53 | 5.05 | 6.01 |
| CS(=O)(=O)Nc1ccc(N/C=C2\C(=O)Nc3ccccc32)cc1 | 3.76 | 0.65 | 12.1 | -0.91 | 11.3 | -0.15 | 3.63 | -4.32 | -0.23 | 2.12 |
